Experimental data: PubChem BioAssay (NCI)
This is part of a sample that, as a whole, favours compounds with a hit. Of some 83,000 tested, about 20% had one in any assay.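 48-hour exposure, single concentration, 96-well plates; percent growth endpoint where 0 means no net growth. Active: below 10.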 Calls of active or inactive are those of the source.

Columns and labels:
Assay in all cases: NCI-60 one-dose screen, 48 h (100 = growth as untreated, 0 = no growth, -100 = all killed)
Settings in all cases: 10 µM
HCT-15 colon = tested on: HCT-15 colon
HT29 colon = tested on: HT29 colon
SNB-75 CNS = tested on: SNB-75 CNS
SNB-19 CNS = tested on: SNB-19 CNS
PC-3 prostate = tested on: PC-3 prostate
SK-MEL-5 melanoma = tested on: SK-MEL-5 melanoma
LOX IMVI melanoma = tested on: LOX IMVI melanoma
SK-MEL-28 melanoma = tested on: SK-MEL-28 melanoma
SK-MEL-2 melanoma = tested on: SK-MEL-2 melanoma
EKVX NSCLC = tested on: EKVX NSCLC
UO-31 renal = tested on: UO-31 renal
TK-10 renal = tested on: TK-10 renal
ACHN renal = tested on: ACHN renal
CAKI-1 renal = tested on: CAKI-1 renal
A498 renal = tested on: A498 renal
CCRF-CEM leukemia = tested on: CCRF-CEM leukemia
MOLT-4 leukemia = tested on: MOLT-4 leukemia
U251 CNS = tested on: U251 CNS
UACC-62 melanoma = tested on: UACC-62 melanoma
SN12C renal = tested on: SN12C renal

Measured: growth

CN(C)CCC1(c2ccccc2)CCN(C)C1=O (centres undefined)
inactive: HCT-15 colon 102% | HT29 colon 106% | SNB-75 CNS 95.8% | SNB-19 CNS 105% | PC-3 prostate 99.7% | SK-MEL-5 melanoma 96.1% | LOX IMVI melanoma 102% | SK-MEL-28 melanoma 103% | SK-MEL-2 melanoma 95.4% | EKVX NSCLC 110% | UO-31 renal 87.4% | TK-10 renal 112% | ACHN renal 102% | CAKI-1 renal 103% | A498 renal 94.1% | CCRF-CEM leukemia 103% | MOLT-4 leukemia 95.6%

O=C1c2ccccc2C(=O)c2c1ccc(C(Br)Br)c2[N+](=O)[O-]
inactive: HCT-15 colon 38.3% | SNB-75 CNS 109% | SNB-19 CNS 60.9% | PC-3 prostate 19.2% | SK-MEL-5 melanoma 60.8% | UACC-62 melanoma 27.6% | SK-MEL-28 melanoma 102% | SK-MEL-2 melanoma 77.5% | EKVX NSCLC 46.8% | SN12C renal 34.4% | UO-31 renal 50.6% | TK-10 renal 73.2% | A498 renal 26.6%
active: U251 CNS 9.58% | LOX IMVI melanoma -65.3% | ACHN renal -16.1% | CCRF-CEM leukemia -43.4% | MOLT-4 leukemia -45.5%

COc1ccc(C2=Cn3c(CCC(=O)c4nc5ccccc5[nH]4)nnc3SC2)cc1
inactive: HCT-15 colon 104% | SNB-75 CNS 110% | SNB-19 CNS 113% | U251 CNS 94.1% | PC-3 prostate 84.2% | SK-MEL-5 melanoma 87.7% | UACC-62 melanoma 106% | LOX IMVI melanoma 83.7% | SK-MEL-28 melanoma 111% | SK-MEL-2 melanoma 106% | EKVX NSCLC 90.3% | SN12C renal 98.9% | UO-31 renal 82% | TK-10 renal 125% | ACHN renal 110% | CAKI-1 renal 96.9% | A498 renal 58%

COc1ccc(-c2nn(-c3cccc(Cl)c3)cc2-c2cc(-c3ccccc3)nc(N)n2)cc1
active: LOX IMVI melanoma -84.1% | MOLT-4 leukemia 6.55%
inactive: HCT-15 colon 44.5% | HT29 colon 19.5% | SNB-75 CNS 89.9% | SNB-19 CNS 75.2% | PC-3 prostate 40% | SK-MEL-5 melanoma 73.3% | SK-MEL-28 melanoma 83.8% | SK-MEL-2 melanoma 83.6% | EKVX NSCLC 58.2% | SN12C renal 35.8% | UO-31 renal 60.8% | TK-10 renal 86% | ACHN renal 71.1% | CAKI-1 renal 29.2% | CCRF-CEM leukemia 41.1%

C[n+]1c2ccccc2nc2ccccc21
active: U251 CNS 4.11% | PC-3 prostate 7.71% | SK-MEL-5 melanoma 3.8% | UACC-62 melanoma -34.3% | LOX IMVI melanoma -36.5% | SK-MEL-28 melanoma -2.36% | SK-MEL-2 melanoma -24.2% | CCRF-CEM leukemia -0.566%
inactive: HCT-15 colon 21.3% | HT29 colon 21.2% | SNB-75 CNS 22.8% | EKVX NSCLC 54.9% | UO-31 renal 42.4% | ACHN renal 13.6% | CAKI-1 renal 15.3% | A498 renal 60% | MOLT-4 leukemia 24.9%

Nc1nc(N)c(N)c(Nc2ccc(CCO)cc2)n1
inactive: HCT-15 colon 115% | HT29 colon 104% | SNB-19 CNS 124% | U251 CNS 96.6% | PC-3 prostate 96.8% | SK-MEL-5 melanoma 99.4% | UACC-62 melanoma 97.5% | LOX IMVI melanoma 97.2% | SK-MEL-28 melanoma 113% | SK-MEL-2 melanoma 118% | EKVX NSCLC 91.9% | SN12C renal 100% | TK-10 renal 102% | ACHN renal 106% | CAKI-1 renal 100% | A498 renal 92.8%

COc1ccc(/C=C2\CCCC3=C2N=C2SC(C)=CN2C3c2ccc(OC)cc2)cc1 (centres undefined)
inactive: HCT-15 colon 102% | HT29 colon 104% | SNB-75 CNS 97.7% | SNB-19 CNS 100% | PC-3 prostate 99.9% | SK-MEL-5 melanoma 92.3% | LOX IMVI melanoma 91.5% | SK-MEL-28 melanoma 96.2% | SK-MEL-2 melanoma 98.6% | EKVX NSCLC 99.4% | SN12C renal 104% | UO-31 renal 82.1% | TK-10 renal 116% | ACHN renal 106% | CAKI-1 renal 96.4% | A498 renal 76.8% | CCRF-CEM leukemia 104% | MOLT-4 leukemia 103%

O=C(/C=C/c1cccc(B(O)O)c1)c1cccc(B(O)O)c1
inactive: SNB-75 CNS 45.3% | SNB-19 CNS 43.9% | PC-3 prostate 26.1% | SK-MEL-5 melanoma 22.1% | SK-MEL-2 melanoma 44.8% | EKVX NSCLC 56.3%
active: HCT-15 colon -40.4% | HT29 colon -46.5% | LOX IMVI melanoma -85.6% | SK-MEL-28 melanoma -21.4% | SN12C renal -3.76% | UO-31 renal -82.5% | TK-10 renal -11.7% | ACHN renal 0.0369% | CAKI-1 renal -8.72% | CCRF-CEM leukemia -13.8% | MOLT-4 leukemia 2.84%

CCOC(=O)c1cc(C(=O)c2ccc(OC)c(OC)c2)n2c1ccc1ccc3cccnc3c12
active: A498 renal -5.4%
inactive: HCT-15 colon 31.1% | SNB-75 CNS 18% | SNB-19 CNS 45.8% | U251 CNS 24.8% | PC-3 prostate 22.2% | SK-MEL-5 melanoma 17.4% | UACC-62 melanoma 47.4% | LOX IMVI melanoma 31.6% | SK-MEL-28 melanoma 60.2% | SK-MEL-2 melanoma 19% | EKVX NSCLC 78.6% | SN12C renal 62.1% | UO-31 renal 44% | TK-10 renal 70.5% | CCRF-CEM leukemia 19.9% | MOLT-4 leukemia 33.8%

COc1ccc(-c2nn(-c3cccc(Cl)c3)cc2C=C(C#N)C#N)cc1
active: HT29 colon -14.9% | SNB-75 CNS 3.23% | SK-MEL-5 melanoma 5.8% | LOX IMVI melanoma -66.5% | SK-MEL-2 melanoma -39.4% | TK-10 renal -3.05% | ACHN renal 9.38% | CCRF-CEM leukemia -27.3% | MOLT-4 leukemia -45.9%
inactive: SNB-19 CNS 16.6% | PC-3 prostate 12.6% | UACC-62 melanoma 11.1% | SK-MEL-28 melanoma 17.2% | SN12C renal 10.4% | UO-31 renal 11.9%

COc1ccc(/C=c2\sc3n(c2=O)C(c2cc(OC)c(OC)c(OC)c2)C=C(c2ccc(OC)c(OC)c2)N=3)cc1OC (centres undefined)
inactive: HCT-15 colon 90.3% | SNB-75 CNS 76.2% | SNB-19 CNS 89.9% | U251 CNS 98.9% | PC-3 prostate 86.6% | SK-MEL-5 melanoma 83.4% | UACC-62 melanoma 85.6% | LOX IMVI melanoma 93.8% | SK-MEL-28 melanoma 104% | SK-MEL-2 melanoma 106% | EKVX NSCLC 101% | SN12C renal 93.9% | TK-10 renal 105% | CAKI-1 renal 105% | A498 renal 94.5% | CCRF-CEM leukemia 64.4% | MOLT-4 leukemia 79.5%

CCn1c(CSc2nc3ccccc3c(=O)n2CCc2ccccc2)n[nH]c1=S
inactive: HT29 colon 88.2% | SNB-75 CNS 107% | SNB-19 CNS 106% | PC-3 prostate 83.9% | SK-MEL-5 melanoma 82.4% | UACC-62 melanoma 85.2% | LOX IMVI melanoma 74.2% | SK-MEL-28 melanoma 106% | SK-MEL-2 melanoma 103% | SN12C renal 104% | UO-31 renal 76.5% | ACHN renal 96.8% | CCRF-CEM leukemia 83.9% | MOLT-4 leukemia 71%

N=C1S/C(=C/c2ccc(-c3ccc4c(c3)C(=O)NC4=O)o2)C(=O)N1c1ccc(Br)cc1
active: SNB-75 CNS -3.31% | PC-3 prostate -2.15% | SK-MEL-28 melanoma -19.1% | UO-31 renal -13.3%
inactive: HCT-15 colon 47.1% | SNB-19 CNS 106% | SK-MEL-5 melanoma 65.5% | UACC-62 melanoma 31.8% | SN12C renal 56.3% | TK-10 renal 42.6% | ACHN renal 52% | CAKI-1 renal 33.7% | A498 renal 39.5% | MOLT-4 leukemia 52.2%

COc1cc(N)c2ncccc2c1SC
inactive: HCT-15 colon 112% | SNB-75 CNS 91% | SNB-19 CNS 99% | U251 CNS 102% | PC-3 prostate 101% | SK-MEL-5 melanoma 107% | UACC-62 melanoma 110% | LOX IMVI melanoma 93.1% | SK-MEL-28 melanoma 106% | EKVX NSCLC 86% | SN12C renal 105% | ACHN renal 104% | CAKI-1 renal 99.2% | A498 renal 71.8% | CCRF-CEM leukemia 98.5% | MOLT-4 leukemia 101%

COc1ccccc1-n1c(-c2csc(NC(C)=O)n2)n[nH]c1=S
inactive: HT29 colon 95.1% | SNB-75 CNS 86.5% | SNB-19 CNS 114% | PC-3 prostate 95.4% | SK-MEL-5 melanoma 99.6% | UACC-62 melanoma 110% | LOX IMVI melanoma 93.1% | SK-MEL-28 melanoma 109% | SK-MEL-2 melanoma 100% | SN12C renal 114% | UO-31 renal 79.6% | TK-10 renal 89.1% | CCRF-CEM leukemia 93.8% | MOLT-4 leukemia 92.3%

COc1cc(-c2nn(-c3cccc(NC(=O)NCCNS(=O)(=O)c4ccc(Cl)cc4)c3)cc2-c2ccncc2)ccc1Cl
active: SNB-75 CNS 0.927% | U251 CNS -0.109% | PC-3 prostate 7.5% | SK-MEL-5 melanoma -74.6% | LOX IMVI melanoma -0.864% | SK-MEL-2 melanoma 2.83% | TK-10 renal 5.09% | A498 renal -10.5% | CCRF-CEM leukemia 9.85%
inactive: HCT-15 colon 26.5% | SNB-19 CNS 38.1% | UACC-62 melanoma 25.6% | SK-MEL-28 melanoma 21.4% | SN12C renal 35.5% | UO-31 renal 21.1% | ACHN renal 11.3% | MOLT-4 leukemia 12.1%

CNC(=O)c1c(I)c(NC(C)=O)c(I)c(C(=O)O)c1I
inactive: HCT-15 colon 105% | SNB-75 CNS 87.3% | SNB-19 CNS 96.2% | U251 CNS 102% | PC-3 prostate 93% | SK-MEL-5 melanoma 108% | UACC-62 melanoma 98.5% | LOX IMVI melanoma 94.5% | SK-MEL-28 melanoma 114% | EKVX NSCLC 126% | SN12C renal 95.6% | UO-31 renal 88.6% | TK-10 renal 114% | ACHN renal 102% | CAKI-1 renal 115% | A498 renal 99.3% | CCRF-CEM leukemia 104% | MOLT-4 leukemia 110%
